Results reported in publication PMC7862700, “An all-to-all approach to the identification of sequence-specific readers for epigenetic DNA modifications on cytosine”.

How the values were obtained:
Test in all cases: DAPPL (digital affinity profiling via proximity ligation, sequencing); 10 mM Tris-HCl pH 7.5, 50 mM NaCl, 1 mM DTT, 4% glycerol, room temperature, 30 min; GST-TFs on glutathione beads, 16-mer random dsDNA library, 0.1% formaldehyde crosslink after washing; high values mean tight binding
Conditions in all cases: protein: recombinant; tags: N-terminal GST; dsDNA, one strand shown
[1] = biological target: T1, ERF (Homo sapiens, UniProt P50548 1-548)
T1 sequence: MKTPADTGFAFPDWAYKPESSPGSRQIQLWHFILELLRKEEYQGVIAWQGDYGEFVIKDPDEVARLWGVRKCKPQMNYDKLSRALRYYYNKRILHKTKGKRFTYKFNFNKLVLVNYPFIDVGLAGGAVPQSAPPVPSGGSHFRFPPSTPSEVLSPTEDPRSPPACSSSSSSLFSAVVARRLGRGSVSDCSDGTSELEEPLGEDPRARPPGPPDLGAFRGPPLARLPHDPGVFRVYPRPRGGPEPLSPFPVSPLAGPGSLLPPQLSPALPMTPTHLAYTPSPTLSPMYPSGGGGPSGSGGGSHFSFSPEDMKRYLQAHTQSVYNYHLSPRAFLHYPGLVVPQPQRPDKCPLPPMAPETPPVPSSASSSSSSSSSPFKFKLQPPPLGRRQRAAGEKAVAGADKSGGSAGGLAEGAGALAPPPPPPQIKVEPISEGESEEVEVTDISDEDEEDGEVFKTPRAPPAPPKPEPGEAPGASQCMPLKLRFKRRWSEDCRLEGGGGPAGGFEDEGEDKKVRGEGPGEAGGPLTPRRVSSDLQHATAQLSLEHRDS
How it was run: (§1)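 Sequencing on an Illumina NextSeq500 followed washing, crosslinking with 0.1% formaldehyde, proximity ligation (BsaI/T4 ligase, 1 h, 37 °C) and PCR amplification of pools that had been incubated for 30 min at room temperature with 200 nmole of a random double-stranded 16-mer DNA library in Tris/NaCl/DTT/glycerol buffer. Each pool held DNA-barcoded human transcription factors, expressed in yeast as GST fusions and captured on glutathione beads, plus a tag-only sample. Binding signal is a hexamer's read frequency for a factor divided by its frequency in the tag-only sample.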

[2] = biological target: T2, ETV3L (Homo sapiens, UniProt Q6ZN32 1-361)
T2 sequence: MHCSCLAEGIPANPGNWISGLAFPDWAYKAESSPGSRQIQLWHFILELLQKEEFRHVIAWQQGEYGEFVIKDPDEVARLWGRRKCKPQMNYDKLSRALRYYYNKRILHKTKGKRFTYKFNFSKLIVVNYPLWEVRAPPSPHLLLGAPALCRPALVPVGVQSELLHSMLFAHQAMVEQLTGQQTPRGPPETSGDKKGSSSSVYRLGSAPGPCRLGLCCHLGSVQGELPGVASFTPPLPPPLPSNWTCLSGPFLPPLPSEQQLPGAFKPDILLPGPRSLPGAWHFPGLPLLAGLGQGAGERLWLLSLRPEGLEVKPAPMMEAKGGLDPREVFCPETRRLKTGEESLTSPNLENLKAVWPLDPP
How it was run: as §1

[3] = biological target: T3, ETS2 (Homo sapiens, UniProt P15036 1-469)
T3 sequence: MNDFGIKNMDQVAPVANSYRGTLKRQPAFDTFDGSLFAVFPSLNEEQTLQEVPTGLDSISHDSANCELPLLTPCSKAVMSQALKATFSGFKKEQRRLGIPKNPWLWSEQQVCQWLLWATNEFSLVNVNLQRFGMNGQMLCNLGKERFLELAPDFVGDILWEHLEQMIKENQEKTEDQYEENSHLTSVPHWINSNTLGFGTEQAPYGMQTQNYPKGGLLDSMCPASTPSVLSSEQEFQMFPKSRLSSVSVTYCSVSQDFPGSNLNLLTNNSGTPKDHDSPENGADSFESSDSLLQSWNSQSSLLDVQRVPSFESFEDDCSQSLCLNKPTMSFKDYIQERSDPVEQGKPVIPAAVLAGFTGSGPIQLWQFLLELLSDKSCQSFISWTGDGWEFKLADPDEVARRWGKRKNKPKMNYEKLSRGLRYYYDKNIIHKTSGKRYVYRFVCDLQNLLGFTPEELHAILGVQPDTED
How it was run: as §1

[4] = biological target: T4, SPDEF (Homo sapiens, UniProt O95238 1-335)
T4 sequence: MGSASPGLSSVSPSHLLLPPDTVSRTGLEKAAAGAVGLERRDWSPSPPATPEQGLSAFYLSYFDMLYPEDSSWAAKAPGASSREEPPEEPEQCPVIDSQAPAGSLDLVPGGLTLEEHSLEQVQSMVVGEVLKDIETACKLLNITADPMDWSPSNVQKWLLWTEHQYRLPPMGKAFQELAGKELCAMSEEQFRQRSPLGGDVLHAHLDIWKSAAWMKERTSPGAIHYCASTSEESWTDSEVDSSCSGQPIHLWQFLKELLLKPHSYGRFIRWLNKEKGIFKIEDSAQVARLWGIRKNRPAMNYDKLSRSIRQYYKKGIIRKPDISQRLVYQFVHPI
How it was run: as §1

[5] = biological target: T5, ETV7 (Homo sapiens, UniProt Q9Y603 1-341)
T5 sequence: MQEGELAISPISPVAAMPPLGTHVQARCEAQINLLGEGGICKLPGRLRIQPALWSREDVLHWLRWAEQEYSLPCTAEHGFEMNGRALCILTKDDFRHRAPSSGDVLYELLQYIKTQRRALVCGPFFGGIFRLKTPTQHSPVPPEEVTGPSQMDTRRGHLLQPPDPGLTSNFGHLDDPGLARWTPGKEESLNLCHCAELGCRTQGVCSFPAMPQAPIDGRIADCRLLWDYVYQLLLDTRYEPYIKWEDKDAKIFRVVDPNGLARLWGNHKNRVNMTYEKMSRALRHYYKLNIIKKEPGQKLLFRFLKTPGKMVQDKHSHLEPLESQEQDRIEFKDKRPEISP
How it was run: as §1

[6] = biological target: T6, ELF5 (Homo sapiens, UniProt Q9UKW6-2 1-255)
T6 sequence: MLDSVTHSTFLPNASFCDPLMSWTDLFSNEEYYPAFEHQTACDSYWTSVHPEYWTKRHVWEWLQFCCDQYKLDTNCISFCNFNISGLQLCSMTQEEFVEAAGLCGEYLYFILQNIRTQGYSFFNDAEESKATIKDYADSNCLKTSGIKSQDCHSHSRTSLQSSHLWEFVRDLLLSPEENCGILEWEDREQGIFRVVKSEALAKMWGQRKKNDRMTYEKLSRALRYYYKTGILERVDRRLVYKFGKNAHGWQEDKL
How it was run: as §1

[7] = biological target: T7, ETV3 (Homo sapiens, UniProt P41162-2 1-143)
T7 sequence: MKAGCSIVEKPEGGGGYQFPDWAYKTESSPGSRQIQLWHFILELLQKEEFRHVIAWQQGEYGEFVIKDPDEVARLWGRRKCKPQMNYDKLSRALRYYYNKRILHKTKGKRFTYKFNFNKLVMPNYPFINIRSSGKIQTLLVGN
How it was run: as §1

[8] = biological target: ETV6 (Homo sapiens, UniProt P41212 1-452)
How it was run: as §1

Sequence of ETV6 (P41212 whole entry): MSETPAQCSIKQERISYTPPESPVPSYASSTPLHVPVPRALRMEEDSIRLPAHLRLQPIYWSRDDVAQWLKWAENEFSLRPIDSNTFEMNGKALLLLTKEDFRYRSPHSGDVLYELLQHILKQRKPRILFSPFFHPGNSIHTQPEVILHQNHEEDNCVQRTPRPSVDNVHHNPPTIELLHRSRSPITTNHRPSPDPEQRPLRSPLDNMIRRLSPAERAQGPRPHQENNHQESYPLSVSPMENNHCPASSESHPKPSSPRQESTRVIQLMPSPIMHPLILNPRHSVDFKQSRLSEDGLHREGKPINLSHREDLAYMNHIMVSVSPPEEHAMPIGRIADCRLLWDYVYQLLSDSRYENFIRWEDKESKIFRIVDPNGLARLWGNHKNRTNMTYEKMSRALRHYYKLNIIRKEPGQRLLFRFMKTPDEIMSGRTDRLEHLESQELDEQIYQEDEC

| Sequence | binding signal [1] | binding signal [2] | binding signal [3] | binding signal [4] | binding signal [5] | binding signal [6] | binding signal [7] | binding signal [8] |
| --- | --- | --- | --- | --- | --- | --- | --- | --- |
| ATTACT | 1.37 fold enrichment (6-mer frequency, TF over GST control) | 1.23 fold enrichment (6-mer frequency, TF over GST control) | 1.31 fold enrichment (6-mer frequency, TF over GST control) | 1.26 fold enrichment (6-mer frequency, TF over GST control) | 1.25 fold enrichment (6-mer frequency, TF over GST control) | 1.25 fold enrichment (6-mer frequency, TF over GST control) | 1.29 fold enrichment (6-mer frequency, TF over GST control) | 1.37 fold enrichment (6-mer frequency, TF over GST control) |
| ATCATA | 1.12 fold enrichment (6-mer frequency, TF over GST control) | 1.12 fold enrichment (6-mer frequency, TF over GST control) | 1.03 fold enrichment (6-mer frequency, TF over GST control) | 1.03 fold enrichment (6-mer frequency, TF over GST control) | 1.1 fold enrichment (6-mer frequency, TF over GST control) | 1.11 fold enrichment (6-mer frequency, TF over GST control) | 1.09 fold enrichment (6-mer frequency, TF over GST control) | 1.1 fold enrichment (6-mer frequency, TF over GST control) |
| ATGCAC | 1.25 fold enrichment (6-mer frequency, TF over GST control) | 1.28 fold enrichment (6-mer frequency, TF over GST control) | 1.29 fold enrichment (6-mer frequency, TF over GST control) | 1.5 fold enrichment (6-mer frequency, TF over GST control) | 1.3 fold enrichment (6-mer frequency, TF over GST control) | 1.19 fold enrichment (6-mer frequency, TF over GST control) | 1.31 fold enrichment (6-mer frequency, TF over GST control) | 1.29 fold enrichment (6-mer frequency, TF over GST control) |
| AAGGTA | 1.05 fold enrichment (6-mer frequency, TF over GST control) | 1.14 fold enrichment (6-mer frequency, TF over GST control) | 1.11 fold enrichment (6-mer frequency, TF over GST control) | 1.16 fold enrichment (6-mer frequency, TF over GST control) | 1.18 fold enrichment (6-mer frequency, TF over GST control) | 1.06 fold enrichment (6-mer frequency, TF over GST control) | 1.09 fold enrichment (6-mer frequency, TF over GST control) | 1.19 fold enrichment (6-mer frequency, TF over GST control) |
| TGTCTC | 1.2 fold enrichment (6-mer frequency, TF over GST control) | 1.3 fold enrichment (6-mer frequency, TF over GST control) | 1.26 fold enrichment (6-mer frequency, TF over GST control) | 1.33 fold enrichment (6-mer frequency, TF over GST control) | 1.16 fold enrichment (6-mer frequency, TF over GST control) | 1.26 fold enrichment (6-mer frequency, TF over GST control) | 1.21 fold enrichment (6-mer frequency, TF over GST control) | 1.22 fold enrichment (6-mer frequency, TF over GST control) |
| ATATGA | 1.13 fold enrichment (6-mer frequency, TF over GST control) | 1.14 fold enrichment (6-mer frequency, TF over GST control) | 1.09 fold enrichment (6-mer frequency, TF over GST control) | 1.05 fold enrichment (6-mer frequency, TF over GST control) | 1.12 fold enrichment (6-mer frequency, TF over GST control) | 1.1 fold enrichment (6-mer frequency, TF over GST control) | 1.08 fold enrichment (6-mer frequency, TF over GST control) | 1.06 fold enrichment (6-mer frequency, TF over GST control) |
| GGTAAT | 1.13 fold enrichment (6-mer frequency, TF over GST control) | 1.06 fold enrichment (6-mer frequency, TF over GST control) | 1.08 fold enrichment (6-mer frequency, TF over GST control) | 1.11 fold enrichment (6-mer frequency, TF over GST control) | 1.14 fold enrichment (6-mer frequency, TF over GST control) | 1.16 fold enrichment (6-mer frequency, TF over GST control) | 1.06 fold enrichment (6-mer frequency, TF over GST control) | 1.16 fold enrichment (6-mer frequency, TF over GST control) |
